LGR2 antag – Drosophila LGR2 receptor signaling inhibition; inhibition, % at 9.99 µM; 0.35% of 380,000 active; HEK293 LGR2, CRE-luciferase, bursicon-stimulated, 4 h;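 active means drop in luminescence signal, shown as inhibition above about 50% in the replicate tests, limit read from the data, passing the limit was not always enough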;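 further: agonist challenge used bursicon conditioned medium at about half maximal strength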
TROY NFkB inh – blocks TROY-dependent signaling in reporter cells | inhibition, % at 10 µM | 0.98% of 360,000 active | Q293 LMP1-TROYcd NF-kB luciferase reporter, 4 h;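 active means compounds whose plate-normalised and pattern-corrected inhibition of the luciferase reporter signal at the single screening dose is 50% or more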
HSP90 refold inh – inhibitors of HSP90 luciferase refolding in rabbit reticulocyte lysate; luciferase refolding luminescence, 3 h; inhibition, % at 5.6 µM; 0.91% of 290,000 active; AID 1789;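 active means inhibition above the screen-wide mean plus 3 SD, computed separately per campaign, cut at about 16% in these data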;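 further: 0% = DMSO wells and 100% = 60 µM geldanamycin wells; inhibitors lower the luminescence because luciferase stays unfolded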
TWEAK Fn14 block – blocks TWEAK-Fn14 interaction in a reporter cell assay; TWEAK-stimulated Fn14 reporter cells, luciferase luminescence, 8 h; inhibition, % at 10 µM; 2% of 360,000 active; in the data active means inhibition above about 50%
* hit, by the source's call; u = inconclusive; x = no result shown. Sampled rows, rich in hits. Any-hit rate of the full collection: about 2.2%.

SMILES	LGR2 antag	TROY NFkB inh	HSP90 refold inh	TWEAK Fn14 block
Cc1ccc(OCCNC(=O)c2cccc(S(=O)(=O)NCc3ccccc3)c2)cc1	29	67*	x	12
COc1cccc(NC(=O)N2C[C@H](O)COC[C@@H]3O[C@H](CC(=O)NC4CCCC4)CC[C@H]32)c1	-15	x	x	x
CCOc1ccc(NC(=O)CN2C(=O)/C(=C3\SC(=S)N(C4CCS(=O)(=O)C4)C3=O)c3ccccc32)cc1 (stereo not drawn)	3	-4	20*	5
CCc1ccc2cccc3c2c1N=CN3C	-7	19	x	86*
CCNC(=O)C[C@H]1CC[C@H](NS(=O)(=O)c2ccc(F)cc2)[C@@H](CO)O1	6	x	x	x
COc1cccc(C#Cc2cnc3c(c2)C(=O)N([C@@H](C)CO)C[C@@H](C)[C@H](CN(C)C(=O)C2CCC2)O3)c1	-3	x	x	x
O=C(c1cc(Cl)ccc1Cl)N1CCN(c2ccccn2)CC1	-5	14	1	13
Nc1ccc(C23CC4CC(CC(O)(C4)C2)C3)cc1	x	74*	5	76*
CCOc1ccc(N(C(C)C(=O)NN=C2CCCCCCC2)S(C)(=O)=O)cc1 (stereo not drawn)	4	-26	-4	0
CN1C(=O)NC(c2ccccc2)C2=C1CN(c1ccc3ccccc3c1)C2=O (stereo not drawn)	x	53*	3	34
Cc1ccc(S(=O)(=O)Nc2ccc3c(c2)C(=O)N([C@@H](C)CO)C[C@H](C)[C@H](CN(C)C(=O)c2ccncc2)OCCCC[C@H](C)O3)cc1	-33	x	x	x
C[C@H](CO)N1C[C@H](C)[C@H](CN(C)CC2CCCCC2)Oc2ccc(NS(C)(=O)=O)cc2C1=O	-14	x	x	x
COCC(C)n1c(C)cc(C(=O)COC(=O)c2cccn2C)c1C (stereo not drawn)	x	82*	x	94*
Cn1c(-c2ccccc2)cc2onc(-c3ccccc3)c2c1=O	94*	73*	x	91*
CCCN1C[C@H](C)[C@H](OC)CN(C)C(=O)c2cc(NC(=O)C3CCC3)ccc2OC[C@@H]1C	1	x	x	x
Nc1cc(N)cc(-c2nc3ccccc3o2)c1	-6	25	x	82*
CC1=CC2=NC(=O)/C(=C\c3cccn3CCOc3cccc(C)c3)C(=N)N2O1	11	-5	-1	7
Cc1cc(C)c2nc(N3CCOCC3)c(C#N)cc2c1	-5	5	-6	-4
CN1C(=O)N(C)c2cccc3cccc1c23	-15	14	0	-7
COc1ccc2c3c([nH]c2c1)[C@@H](CO)N(S(C)(=O)=O)CC31CCN(C(=O)Cc2cccnc2)CC1	-1	x	x	x
CC(C)CC(NC(=O)c1ccco1)C(=O)Nc1ccc2c(c1)OCCO2 (stereo not drawn)	2	43	5	76*
COc1ccc(-c2cncnc2-c2ccc(OC)cc2O)cc1	10	41	-5	69*
Cc1cc(C=C2C(=O)c3ccccc3C2=O)c(C)n1C	-37	46	8	29
COc1ccc(-c2nc(CN3CCN(c4ncnc5ccccc45)CC3)c(C)o2)c(OC)c1	8	29	2	59*
O=C(Nc1nc(-c2ccco2)cs1)c1ccccc1	x	9	-5	-1
SMILES	LGR2 antag	TROY NFkB inh	HSP90 refold inh	TWEAK Fn14 block
COc1cccc(NC(=O)N2C[C@H](O)COC[C@@H]3O[C@@H](CC(=O)NC4CCC4)CC[C@H]32)c1	4	x	x	x
O=C(CCCN1CCC(O)(c2cccc(C(F)(F)F)c2)CC1)c1ccc(F)cc1	10	9	x	-6
COc1ccccc1-n1cc([C@@H]2C[C@H]3CN(c4ccccc4)C(=O)[C@]34CCCN24)cn1	25	40	4	80*
CO[C@@H]1CN(C)C(=O)c2cc(NC(=O)Nc3ccccc3Cl)ccc2OC[C@H](C)NC[C@@H]1C	0	x	x	x
CCCc1nnc(SCC(=O)Nc2ccc(OCC)cc2)n1N	x	-1	3	100*
O=C(c1ccccc1)N1[C@H](CO)[C@H](c2ccccc2)C12CN(CCC(F)(F)F)C2	0	x	x	x
Nc1ccc(-c2cnc(N)c(C(=O)c3cccnc3)n2)cn1	x	25	x	79*
CC(C)Nc1nc(NCc2ccccc2)c2sccc2n1	x	57*	x	3
CCCCC[C@@H](/C=C/C1C(=O)C=C[C@H]1C/C=C\CCCC(=O)OC)OC(C)=O (stereo partly drawn)	32	30	x	91*
Cc1onc(-c2c(F)cccc2Cl)c1C(=O)OCC(=O)NCc1ccco1	x	54*	15	6
N=NC(=O)c1ccccc1Nc1c(O)[nH]c2ccccc12	5	6	x	53*
CN(C(=O)c1ccco1)c1nc(-c2ccccc2)cs1	-11	-22	-3	-11
CN1C(=O)c2cc(NC(=O)C3CCCCC3)ccc2OC[C@H]2O[C@H](CC(=O)NCC3CCCCC3)CC[C@@H]21	7	x	x	x
CCOc1ccc2nc(N3CCC(C(=O)N4CCN(c5ccccn5)CC4)CC3)sc2c1	x	25	4	51*
Cc1nc(N2CCN(Cc3ccccc3)CC2)nc2c1CCC2	8	12	0	60*
Cc1cc2c(=O)oc(-c3ccccc3Br)nc2s1	4	2	11	10
Oc1ccc(Br)cc1-c1nc2cnccn2c1NC1CCCC1	x	14	2	62*
Cc1ccc(NCC(=O)N/N=C\c2ccc[nH]2)cc1	-11	69*	2	89*
CC(=O)OCCCCON1C(=O)c2ccccc2C1=O	x	5	7	-4
COc1cc(OC)cc(C(=O)NNC(=O)c2ccccn2)c1	-13	-5	-3	-2
CN(C)C(=O)C[C@@H]1CC[C@@H]2[C@H](COC[C@H](O)CN2CC2CCCCC2)O1	9	x	x	x
C=CCN1C(=O)N(c2ccc(F)cc2)C(=O)C1CC(=O)Nc1ccc(Cl)cc1 (stereo not drawn)	-6	3	2	80*
Cc1cccc(-n2ncc3c(N4CCCC4)ncnc32)c1	36	22	6	57*
O=C1c2ccccc2S(=O)(=O)c2cc(N3CCOCC3)ccc21	u	44	x	71*
NCC[C@H]1CC[C@H](NS(=O)(=O)Cc2ccccc2)[C@@H](CO)O1	89*	x	x	x
CCC(=O)NC(=S)Nc1ccc(NC(=O)c2cccnc2)cc1	-7	1	0	72*
COc1ccccc1C#Cc1ccc([C@H]2[C@H](C#N)N(C(=O)C3CCCCC3)[C@H]2CO)cc1	83*	x	x	x
COc1cc(/C=C(\C#N)c2nc3ccc(C)cc3[nH]2)cc([N+](=O)[O-])c1O	-39	-23	1	51*
COc1ccc(-c2nc(CN3CCN(c4ccccc4OC)CC3)c(C)o2)cc1	2	-13	1	-19

Screens as filed in PubChem BioAssay.
